Compound activity deposited in PubChem by National Center for Advancing Translational Sciences (NCATS).
Epigenetic derep: epigenetic control regulation, reporter derepression | murine LDR cells, GFP reporter derepression, 30 h | Potency, µM (doses to about 53.9 µM), without a hit: top-dose GFP activation, actives largely listed as activators | 280,000 compounds, 0.2% hits; active means well fitted activation curve with a large enough effect; inconclusive means small, poorly fitted or top-dose-only effect; further: potency means the concentration at half of the fitted maximal effect; % of control where 0% means no effect; nearly all actives have a fitted effect of over 60% in size
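GFP-positive cell count by laser-scanning cytometry (objects 20–120 um) after 30 h, 37 C compound exposure of murine LDR cells; reporter is CMV-GFP integrated at a silenced locus, inducible by HDAC or DNMT inhibitors.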
PINK1 expr mod: modulators of PINK1 expression; Potency, µM (doses to about 76.6 µM), for the others: at the top dose activation (PINK1 increase), actives largely listed as activators; AID 624263; 410,000 compounds, 0.2% hits; PINK1 immunofluorescence, high-content cytometry, 24 h; active means well fitted activation curve with a large enough effect; inconclusive means small, poorly fitted or top-dose-only effect; cell line not stated here; further: potency means the concentration at half of the fitted maximal effect; % of control where 0% means no effect; nearly all actives have a fitted effect of over 65% in size
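Stable cell line, 250 cells/well, 12 h attachment; compounds pinned at 5 concentrations, 24 h; CCCP control. Fixed with nuclear dye, primary antibodies 12 h at 10 degrees C, secondary plus cell stain; laser-scanning cytometer read.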
ClpP mod: qHTS Assay for Activators of ClpP. purified B. subtilis ClpP, FRET peptide cleavage, 20 min. Potency, µM (top dose mostly 57.5 µM), for the others: at the top dose activity change, negative = active. 340,000 compounds, 1.9% hits; active means well fitted falling curve with a large enough effect; inconclusive means small, poorly fitted or top-dose-only effect; inactive means no such curve, though single readings can be large or run the other way; further: potency means the concentration at half of the fitted maximal effect; the source files actives as falling curves though it sought activators and does not explain the sign; nearly all actives have a fitted effect of over 65% in size
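ClpP 10 microg/mL final, pH 8 Tris/KCl buffer with BSA, glycerol, Tween-20; compound pinned in; FRET-FV substrate; RT 20 min; Ex320/Em430; ΔFRET vs ADEP 5.8 microM, DMSO, no enzyme.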
Menin MLL FP TR: inhibitors of human menin-MLL interaction, mutant MLL peptide; 270,000 compounds, 0.23% hits; AID 1768; Potency, µM (series often up to 61.6 µM), for the others: top-dose FP activity change, negative = inhibition, most hits filed as inhibitors; O00255; Menin + Texas Red MLL mutant peptide, fluorescence polarization; active means well fitted inhibition curve with a large enough effect in the polarisation, with a control signal flat, not every such curve was filed as active; inconclusive means small, poorly fitted or top-dose-only effect, or effect the other way, or a change in a side signal; inactive means no such curve, though single readings can be large or run the other way; the % refers to the polarisation; further: potency means the concentration at half of the fitted maximal effect; % of control where 0% means no effect
Menin MLL FP FL: menin-MLL binding inhibition, fluorescein peptide | Fluorescence polarization, fluorescein-MLL peptide displacement from menin | 290,000 tested, under 10 active | FP activity change, % at 61.4 µM; active means well fitted curve in the direction sought with a large enough effect in the polarisation, not every such curve was filed as active; inconclusive means small, poorly fitted or top-dose-only effect, or effect the other way, or a change in a side signal; inactive means no such curve, though single readings can be large or run the other way; the % refers to the polarisation; further: % of control where 0% means no effect
MLL CXXC-DNA inh: inhibitors of human MLL CXXC domain-DNA interaction; MLL-CXXC / FITC-HOXA9 DNA fluorescence polarization; 290,000 compounds, 0.037% hits; Q03164; AID 2662; Potency, µM (doses to about 115 µM), inactives show top-dose activity change, negative = inhibition, usual class: inhibitors; active means well fitted inhibition curve with a large enough effect in the polarisation, with a control signal flat, not every such curve was filed as active; inconclusive means small, poorly fitted or top-dose-only effect, or effect the other way, or a change in a side signal; inactive means no such curve, though single readings can be large or run the other way; the % refers to the polarisation; further: potency means the concentration at half of the fitted maximal effect
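Fluorescence polarization: 7 uM MLL-CXXC (stock) preincubated 5 min with compounds, then 50 nM fluorescein-HOX-A9 DNA (stock) added; 30 min ambient. Buffer 50 mM Tris-HCl pH 7.5, 50 mM NaCl, 1 mM DTT, 0.05% BSA.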
* = called active by the depositor; ? = inconclusive; . = no result shown; [ ] = dose if it differs, or a comment. Shown are actives, neighbours in structure and some others; about 1.9% of the full set was active somewhere.

SMILES | Epigenetic derep | PINK1 expr mod | ClpP mod | Menin MLL FP TR | Menin MLL FP FL | MLL CXXC-DNA inh
COC(=O)c1ccccc1-c1cc(C)cc2c1OC(CNC(=O)C1CCCO1)C2 (configuration not stated) | . | 0% | . | . | . | .
CCN1CCN(c2cc(C(C)C)nc3c(-c4ccccc4)c(C)nn23)CC1 | 1% | -2% | . | . | 6 | -12%
CCOC(=O)CCNC(C)C1COc2ccccc2O1 (configuration not stated) | -10% | -1% | 6.3µM* | 8% | -1 | 22%
OCc1cccc(Cl)c1Cl | . | . | . | 7% | -5 | .
CCNc1nc(NCC)nc(NC(N)=S)n1 | -1% | 1% | 28µM* | 2% | -1 | 2%
Cc1c(-c2c(C#N)c(N)nc3c2CCCCCC3)cnn1C | -2% | -1% | 13µM* | 21% | -2 | 6%
CCOc1cc(CNC(=O)Cn2c(-c3cccs3)cc3cc(F)ccc32)ccc1OC | ? | 11% | 25µM* | . | . | .
CC(=O)c1ccc2c(c1)Nc1ccccc1S2 | 0% | -1% | 32µM* | 35% | -1 | -3%
O=S(=O)(c1ccccc1)N(Cc1ccccc1)c1ccccn1 | 0% | 1% | -1% | 0% | 0 | 7%
Cc1nnc2sc(-c3cccc4ccccc34)nn12 | -1% | -4% | 22µM* | -10% | 2 | -1%
CCNc1cccc2c1C(=O)N(C)C2=O | -2% | -1%[38.3 µM] | 0% | 5% | ? | ?
O=C(OCC(=O)N1CCCC1)c1ccc(Cl)c([N+](=O)[O-])c1 | . | -1% | . | . | . | 1%
COc1ccc(CCn2c(N)c(C(=O)NCc3ccco3)c3nc4ccccc4nc32)cc1OC | ? | -3%[38.3 µM] | 28µM* | 15% | 15 | -3%
Cc1c(C(=O)N2CCC(Cc3ccccc3)CC2)sc2ncnc(NCc3ccccn3)c12 | . | 0% | . | . | . | .
Cc1nc2sccn2c1CN1Cc2ccccc2OC(c2ccccc2F)C1 (configuration not stated) | . | -1% | . | . | . | .
CCOC(=O)Cc1c(C)nc2c(C#N)c[nH]n2c1=O | -1% | -6%[38.3 µM] | ? | -4% | 6 | 7%
Cc1cccc(C)c1Nc1nnc(SCc2nc3ccccc3s2)s1 | 0% | 3% | 14µM* | ? | 1 | 1%
Cc1ncc2c(c1CNS(=O)(=O)N(C)C)CCN(C(=O)/C=C/c1ccccc1F)C2 | . | 0% | . | . | . | .
Nc1c(C(=O)NCc2ccco2)c2nc3ccccc3nc2n1CCc1ccccc1F | 8% | -1% | 28µM* | 13% | 5 | 0%
Cc1nc(N)c(C#N)c(-c2cccnc2)c1-c1ccccc1 | . | -3% | -22% | 18% | 1 | -6%
COc1cc2c(cc1OC)CN(C(=O)[C@@H]1C[C@H](NCc3cn(C)c4ccccc34)CN1C1Cc3ccccc3C1)CC2 | . | 6% | . | . | . | .
CCC1CN(Cc2cccc3nccnc23)Cc2cc(OC)ccc2O1 (configuration not stated) | . | 0% | . | . | . | .
CN(C)c1ccc(/C=C/c2ncnc3ccccc23)cc1 | . | ? | 1% | . | . | .
CCN(CC)c1ccc(C2CC(=O)Nc3cc(OC)c(OC)cc32)cc1 (configuration not stated) | 0% | -2% | 1% | 1% | -1 | 3%
COCCCNc1ncnc2sc(C(=O)N3CCCCC3)c(C)c12 | . | -1% | . | . | . | .
SMILES | Epigenetic derep | PINK1 expr mod | ClpP mod | Menin MLL FP TR | Menin MLL FP FL | MLL CXXC-DNA inh
CO[C@H]1C([C@@]2(C)O[C@@H]2CC=C(C)C)[C@]2(CC[C@H]1OC(=O)/C=C/C=C/C=C/C=C/C(=O)O)CO2 (some centres not stated) | -1% | . | . | 3% | ? | .
COc1ccc(/C(C)=N/NC(=O)c2ccc(CSc3cccc4cccnc34)cc2)cc1OC | -1% | 5%[38.3 µM] | 22µM* | 19% | 4 | 21%
CCOC(=O)C(=CNc1nc(-c2ccccc2)c(C(=O)Nc2ccc(-c3ccccc3)cc2)s1)C(=O)OCC | . | 12% | 13µM* | . | . | 13%
CCOC(=O)c1ccccc1NC1OC(=O)c2ccccc21 (configuration not stated) | 0% | -1% | 28µM* | 6% | 4 | -3%
COc1ccc(-c2cc(C(F)(F)F)nc(SCCC(=O)Nc3cc(C)on3)n2)cc1 | 1% | 9% | 35µM* | 33% | 2 | -3%
Cc1cc(NCCCO)n2c(nc3ccccc32)c1C#N | 0% | 0% | . | -12% | 8 | 11%
O=C(NCc1ccc(Cl)cc1)c1cnc(N2CCCCC2)c2ccccc12 | 0% | 1% | 28µM* | . | . | .
Fc1ccc(NC(=S)Nc2ccc(F)c(Cl)c2)cc1Cl | 3% | 40µM* | 0% | ? | 1 | 13%
C=CCC(C)(O)c1ccsc1 (configuration not stated) | 0% | . | . | 4% | -7 | .
Cc1cc(C)c2c(=O)cc(C(=O)Nc3sc4c(c3C(=O)NCc3ccco3)CCCC4)oc2c1 | -1% | 2% | -4% | . | . | .
CCN(CC)c1ccc(/C=C(\C#N)c2ccccn2)cc1 | 18µM* | 2% | . | -9% | ? | 11%
O=C(O)c1c(Cl)c(Cl)c(Cl)c(Cl)c1C(=O)N1CCCCCC1 | -2% | -2% | 32µM* | 4% | -6 | -2%
CCCCNC(=O)[C@@H]1CC=C[C@@H]2CCN(Cc3ccc(OC)c(OC)c3)C(=O)[C@@H]21 | . | . | 2% | . | . | .
CC1Cc2ccccc2N1Cc1nc2cc(Cl)ccc2c(=O)[nH]1 (configuration not stated) | 4% | 0% | 13µM* | ? | 6 | 14%
Cc1ccsc1C1NC(=O)c2c(sc3c2CCN(C)C3)N1 (configuration not stated) | 0% | 2% | 4% | -20% | ? | 34%
